Source: PubChem BioAssay (SRMLSC)
Only some compounds are listed: those with a hit (about 6.3% of all), similar ones and a draw of the others.
Fluor 339 460: intrinsic fluorescence of library compounds, ex339/em460 – biochemical, MLSMR library, data from DPM-DC assay, artefact control, profiling panel; compound autofluorescence, ex339/em460 nm, NADH buffer; stronger effect = higher value; 1 = no-compound wells, NADH background; fluorescence fold increase at 10 µM; actives 5.5% (n = 65,000); AID 709, 2007;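 active = at 10 µM, mean starting fluorescence two-fold or more over control wells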;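 also: signal is the first read of a kinetic run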
Spn DPM-DC inh: S. pneumoniae DPM-DC inhibitors, primary screen, biochemical, PK/LDH-coupled NADH fluorescence; purified DPM-DC; actives 0.49% (n = 65,000); calls only at 10 µM;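 active = the 320 compounds with the highest percent inhibition in the single-dose primary screen, excluding strongly autofluorescent ones, cut at about 32% in these data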;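 also: kinetic rate of NADH fluorescence loss reporting ADP formed by the decarboxylase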
Spn MK inh: S. pneumoniae MK inhibitors, primary screen, biochemical, PK/LDH-coupled NADH absorbance; actives 0.48% (n = 65,000); inhibition, % at 10 µM; purified MK, PK/LDH-coupled NADH absorbance 340 nm;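 active = ranked among the strongest by inhibition in the single 10 µM screen, a fixed top-ranked set picked for dose follow-up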
A340 absorber: compound light absorbance at 340 nm, profiling panel, artefact control, biochemical, MLSMR library, data from PS, PMK, MK assays; compound absorbance at 340 nm, fold over control; fold change at 10 µM; 65,000 tested, under 10 active;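 active = at 10 µM dose, initial 340 nm absorbance at least 2 fold that of control wells; inactive = change under 2 fold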;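 also: initial absorbance extrapolated from kinetic A340 decline of NADH oxidation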
NADH coupling: inhibitors of PK/LDH coupling enzymes, profiling panel, artefact control, biochemical, MLSMR library. IC50, µM (titrated, usually from 10 µM). coupled PK/LDH NADH assays, four targets. actives 0.02% (n = 65,000);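 active = single-dose screening hits from any of four coupled enzyme assays that gave an IC50 when retested across doses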;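 also: the DPM-DC format reads NADH fluorescence rather than 340 nm absorbance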
PMK inhibit: S. pneumoniae PMK inhibitors, primary screen, biochemical, mevalonate pathway, pilot trial included; phosphomevalonate kinase (Streptococcus pneumoniae D39); purified PMK, PK/LDH-coupled NADH absorbance 340 nm; inhibition, % at 10 µM; actives 0.49% (n = 65,000); AID 539, 2006;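 active = top-ranked compounds by inhibition in the single 10 µM screen, taking a fixed number of the strongest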
A number is an active result; . = inactive; / = no result shown; + = active, no number.

SMILES	Fluor 339 460	Spn DPM-DC inh	Spn MK inh	A340 absorber	NADH coupling	PMK inhibit
O=C(OCn1nnc2ccccc2c1=O)C1CCN(S(=O)(=O)c2cccs2)CC1	.	.	.	.	.	.
O=c1cc(C(F)(F)F)nc(-c2ccccc2)[nH]1	.	.	.	.	.	.
O=C(O)CCc1nc2ccccc2n(CCc2ccccc2)c1=O	2.3	.	.	.	.	.
O=C(O)CCc1ccc(-c2ccccc2)n1CC1CCCO1 (configuration not stated)	4	/	.	.	.	.
COc1cccc(CC(=O)Nc2nccs2)c1	.	.	.	.	.	.
COc1ccc(OCCCSc2ncccn2)cc1	.	.	.	.	.	.
CCc1cc2c(NCC3CCCO3)ncnc2s1 (configuration not stated)	.	.	.	.	.	.
CCn1c(=NC(=O)CSC(C)=O)sc2ccccc21	.	.	.	.	.	.
COc1ccc2nc3oc(C(=O)NC4CCN(Cc5ccccc5)CC4)cc3cc2c1	3.4	/	.	.	.	.
CCOC(=O)C1CCCN(CC(=O)Nc2c(C(=O)OC)[nH]c3ccc(C)cc23)C1 (configuration not stated)	2.6	.	.	.	.	.
Cc1ccc(C)c(-c2nc3ccc(N)cc3[nH]2)c1	3	/	.	.	.	.
CC(C)=CCC/C(C)=C/CN(CC(C)O)CC(C)O (configuration not stated)	.	.	40	.	.	.
O=C(Nc1ccc2oc(-c3cccnc3)nc2c1)c1cc2ccccc2o1	2.1	/	.	.	.	.
CC(=O)c1cc2c(cc1NC(=O)CSc1nnc(C)s1)OCO2	2	.	.	.	.	.
N#Cc1nc(-c2ccc(OCc3ccc(Cl)cc3)cc2)oc1N1CCOCC1	.	.	.	.	.	.
CC(=O)N1CCC(N2CCN(c3ccccc3F)CC2)CC1	.	.	.	.	.	36.0
COc1nc(N(C)C)nc(N(OC)S(=O)(=O)c2ccccc2Cl)n1	.	.	.	.	.	.
Cc1ccc2[nH]c(=O)c3cc(C(=O)NCCN4CCN(C)CC4)sc3c2c1	2.4	/	.	.	.	.
CN(C(=O)NC(=O)C1=C(N2CCOCC2)/C(=C/c2ccccc2)CC1)S(C)(=O)=O	2.9	.	.	.	.	.
Cn1c(/C(C#N)=C(\O)COc2ccc3ccccc3c2)nc2ccccc21	.	.	.	.	.	.
COC(=O)c1[nH]c2cccc(OC)c2c1NC(=O)CN1CCC(C(N)=O)(N2CCCCC2)CC1	3.7	/	.	.	.	.
COc1ccccc1-n1c(CNC(=O)c2ccco2)nnc1SCC(=O)Nc1ccc(F)cc1	.	.	.	.	.	.
Cc1cccn2c(=O)c(C=Nc3ccccc3)c(NCCO)nc12	2.36	.	.	.	.	.
CC(C)(C)C(=O)CNS(=O)(=O)c1ccc(S(=O)(=O)NC2CCCC2)cc1	.	.	.	.	.	.
N#Cc1c(N)n(CCCN2CCOCC2)c2nc3ccccc3nc12	3.9	/	.	.	.	.
SMILES	Fluor 339 460	Spn DPM-DC inh	Spn MK inh	A340 absorber	NADH coupling	PMK inhibit
COC(=O)c1ccc(OCC(=O)Nc2nn(-c3ccccc3)nc2C(N)=O)cc1	2.2	.	.	.	.	.
CN(C)c1ccc(C(=O)OCC(=O)NC2CCCCC2)cc1	.	.	.	.	.	.
Cc1cc(N2CCN(C(=O)c3ccco3)CC2)n2nc(-c3cccc(Cl)c3)cc2n1	.	+	.	.	.	.
COc1ccccc1Oc1c(C)oc2c(CN3CCN(CCO)CC3)c(O)ccc2c1=O	3.95	/	.	.	.	.
Cc1cc(C)c(C#N)c(SCC(=O)Nc2nnc(-c3ccccc3)s2)n1	2.1	/	.	.	.	.
COc1cccc(OC)c1OCC(O)CN1CCN(c2ccccc2)CC1 (configuration not stated)	.	.	.	.	.	28
O=C(C1CCN(c2ccc(N3CCOCC3)nn2)CC1)N1CCc2ccccc2C1	4.7	/	.	.	.	.
CC(=O)c1ccc(NC(=O)C2CCC(C)NC2=O)cc1 (configuration not stated)	.	.	.	.	.	.
COc1ccc(OC)c(NS(=O)(=O)c2ccc3c(c2)CCC(=O)N3)c1	.	.	.	.	.	.
COc1ccc(N(CC(=O)O)S(=O)(=O)c2cccnc2)cc1	.	.	.	.	.	.
O=C(Nc1nnc(CC(=O)N2CCOCC2)s1)C1COc2ccccc2O1 (configuration not stated)	.	.	.	.	.	.
Cc1ccc2oc(=O)c3cc(C(=O)NCCN4CCN(C)CC4)sc3c2c1	2.2	/	.	.	.	.
CCOc1cc(C)c(Cl)cc1S(=O)(=O)NCC1CCCO1 (configuration not stated)	.	.	.	.	.	.
COc1ccc(CCNC(=O)C2CCCN(C(=O)N(C)C)C2)c(OC)c1 (configuration not stated)	.	.	.	.	.	.
COc1ccc(N(C)S(=O)(=O)c2cccc(C(=O)Nc3ccc(-n4cnnn4)cc3)c2)cc1	.	.	.	.	.	.
COc1ccccc1-c1cc(C2CC2)nc(N)c1C#N	2.1	/	.	.	.	.
O=C(NC1CCCCC1)c1ccc(S(=O)(=O)NCc2cccnc2)cc1	.	.	.	.	.	.
COCc1cc(C)[nH]c(=O)c1C#N	2.19	/	.	.	.	.
O=C(c1c[nH]c2ccc(S(=O)(=O)N3CCOCC3)cc2c1=O)N1CCCC1	4.2	/	.	.	.	.
O=S(=O)(c1ccc(Cl)cc1)N1CCC(N2CCCCCC2)CC1	.	.	.	.	.	.
C=CCN(C(=O)Cn1nnc2ccccc21)C(C(=O)NCCOC)c1ccc(OC)cc1OC (configuration not stated)	.	.	.	.	.	.
CCOC(=O)N1CCC(NC(=O)CN2C(=O)CCSc3ccccc32)CC1	.	.	.	.	.	.
Cn1c2ccccc2c2c(C(=O)N3CCN(c4ccccn4)CC3)cn(C3CCCC3)c(=O)c21	.	.	.	.	.	.
CCOC(=O)c1ccc(NC(=O)CSc2nnc(CNc3ccc(OC)cc3)n2C)cc1	.	.	.	.	.	.
Nc1nnc(CCS(=O)(=O)c2cc(Cl)ccc2Cl)s1	.	.	53.0	.	.	.
CC(C)Cc1cc(-c2ccco2)c(C#N)c(N)n1	2.2	/	.	.	.	.
